Among the test systems are SK-MEL-2 melanoma; EKVX NSCLC; SN12C renal; UO-31 renal; TK-10 renal; ACHN renal; CAKI-1 renal; A498 renal; CCRF-CEM leukemia; MOLT-4 leukemia; SR leukemia; RPMI-8226 leukemia; OVCAR-8 ovarian; OVCAR-5 ovarian; OVCAR-4 ovarian; SK-OV-3 ovarian; IGROV1 ovarian; OVCAR-3 ovarian; HS 578T breast; NCI/ADR-RES ovarian.
What all share (test): NCI-60 one-dose screen, 48 h (100 = growth as untreated, 0 = no growth, -100 = all killed)
Common to all, as to conditions: 10 µM unless noted

Molecules are shown by their SMILES. The panel holds about 83,000 compounds, 20% with a hit somewhere; the sample as a whole holds those more often.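 Activity criterion: percent growth below 10, measured after cells in 96-well plates were exposed to a single compound concentration for 48 hours.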 Values without a mark were called inactive. Active and inactive are the calls of the source.

Consider `N#Cc1cccc(C2C3=C(COC3=O)N(CCO)c3cc4c(cc32)OCO4)c1` (stereo not given), for which the growth in the test with SK-MEL-2 melanoma is 26.8%; in the test on EKVX NSCLC it was 51.8%; in the test on SN12C renal, 44.2%; in the test with UO-31 renal, 43.4%; in the test with TK-10 renal, 50%; in the test with ACHN renal, 39.2%. The growth in the test on CAKI-1 renal was 29.7%; with A498 renal, 11.9%; in the test on CCRF-CEM leukemia it was 7.91% (active); in the test with MOLT-4 leukemia, 24.8%; with SR leukemia, 15.3%; in the test with RPMI-8226 leukemia, 19.2%. Further, the growth was 35.6% in the test with OVCAR-8 ovarian; 69.5% in the test with OVCAR-5 ovarian; 70.9% with OVCAR-4 ovarian; 23% in the test on SK-OV-3 ovarian; 42.1% with IGROV1 ovarian; 3.12% (active) with OVCAR-3 ovarian. Besides, the growth with HS 578T breast was 20.2%; in the test on NCI/ADR-RES ovarian it was 57.3%.
Regarding `C=CN(C(=O)N1CCN(c2cc3c(cc2F)c(=O)c(C(=O)O)cn3C2CC2)CC1)c1nc(-c2ccc(OC)cc2)cs1`, the growth with SK-MEL-2 melanoma was 18.4%; in the test with EKVX NSCLC, 23.7%; in the test on SN12C renal, 11.3%; with UO-31 renal, 15.5%; with TK-10 renal, 42.8%; in the test on ACHN renal, 23.6%. Further, the growth in the test with CAKI-1 renal is 17.3%; in the test on A498 renal, 8.44% (active); in the test on CCRF-CEM leukemia, 8.17% (active); in the test on MOLT-4 leukemia, 18%; in the test on SR leukemia, 20.4%; with RPMI-8226 leukemia it was -6.11% (active). The growth in the test with OVCAR-8 ovarian is 14.3%; in the test with OVCAR-5 ovarian it was 33.8%; in the test with OVCAR-4 ovarian it was 35.3%; with SK-OV-3 ovarian, 17.6%; in the test with IGROV1 ovarian it was 39.6%; in the test on OVCAR-3 ovarian, 13.7%. In addition, the values for the growth with HS 578T breast and in the test on NCI/ADR-RES ovarian were 20.3% and 37.6%, respectively.
`C#CCOc1cccc(-c2ncnc3cc(NC(=O)C=C)ccc23)c1`: the growth was 46.7% with SK-MEL-2 melanoma; 72.2% in the test with EKVX NSCLC; 15% in the test on SN12C renal; 15% in the test on UO-31 renal; 13.8% in the test on TK-10 renal; 25.5% with ACHN renal. Also, the growth was 15.9% in the test with CAKI-1 renal; 44.5% in the test with A498 renal; 8.7% (active) in the test with CCRF-CEM leukemia; 30.8% in the test on MOLT-4 leukemia; 5.05% (active) in the test on SR leukemia; 21.1% in the test on RPMI-8226 leukemia. Besides, the growth in the test with OVCAR-8 ovarian is 38.3%; with OVCAR-5 ovarian it was 38.5%; with OVCAR-4 ovarian it was 70.9%; in the test on SK-OV-3 ovarian, 79.9%; in the test with IGROV1 ovarian, 33.5%; in the test with OVCAR-3 ovarian, 28.6%. Besides, the figures for the growth in the test on HS 578T breast and in the test on NCI/ADR-RES ovarian were 24.6% and 53.5%, respectively.
In the case of `COc1cc(/C=C/C(=O)c2ccc(-n3cc(CN4CCN(c5cc6c(cc5F)c(=O)c(C(=O)O)cn6C5CC5)CC4)nn3)cc2)ccc1O`, the growth in the test with SK-MEL-2 melanoma was 93%; in the test with EKVX NSCLC it was 85%; in the test on SN12C renal it was 37.6%; in the test with UO-31 renal, 52.6%; in the test on TK-10 renal it was 84.9%; with ACHN renal it was 77.7%. The growth in the test with CAKI-1 renal is 52.5%; with A498 renal it was 70.8%; in the test with CCRF-CEM leukemia, 29.9%; with MOLT-4 leukemia it was 68.2%; with SR leukemia, 14.1%; in the test on RPMI-8226 leukemia, -14.6% (active). The growth with OVCAR-8 ovarian is 42.7%; in the test on OVCAR-5 ovarian, 84.7%; in the test on OVCAR-4 ovarian, 62.9%; in the test with SK-OV-3 ovarian, 72.3%; in the test on IGROV1 ovarian, 51.8%; in the test with OVCAR-3 ovarian it was 57.3%. Besides, the growth in the test with HS 578T breast is 73.7%; in the test with NCI/ADR-RES ovarian, 94.2%.
Regarding `C=C1C(=O)O[C@H]2[C@H]1CC/C(COC(=O)/C=C\C(=O)NCc1ccc(Cn3c(=O)sn(CCCCC)c3=O)cc1)=C\CC[C@@]1(C)O[C@@H]21`, the growth in the test with SK-MEL-2 melanoma was 87.6%; in the test with EKVX NSCLC it was 98%; in the test on SN12C renal it was 71%; in the test on UO-31 renal, 60.7%; with TK-10 renal, 57.4%; in the test with ACHN renal, 46.9%. The growth in the test with CAKI-1 renal was 66.6%; with A498 renal it was 100%; in the test with CCRF-CEM leukemia, 4.56% (active); in the test with MOLT-4 leukemia, 18%; in the test on SR leukemia it was 59.7%; in the test on RPMI-8226 leukemia it was 8.85% (active). Besides, the growth in the test with OVCAR-8 ovarian was 84.5%; in the test with OVCAR-5 ovarian, 89%; in the test on OVCAR-4 ovarian it was 84.6%; in the test on SK-OV-3 ovarian, 111%; in the test with IGROV1 ovarian, 58%; with OVCAR-3 ovarian it was 36%. Also, the growth was 98.2% with HS 578T breast and 98.8% in the test with NCI/ADR-RES ovarian.
Consider `CCO/C=N/C1=C(C#N)C(c2ccc(F)cc2)c2sc3c(F)cccc3c2O1` (stereo not given), for which the growth in the test on SK-MEL-2 melanoma was 2.27% (active); with EKVX NSCLC, 66.5%; with SN12C renal, 49.7%; in the test with UO-31 renal, 54.2%; with TK-10 renal it was 64.4%; in the test with ACHN renal, 54%. Also, the growth with CAKI-1 renal was 25.2%; in the test on A498 renal, 40.8%; in the test with CCRF-CEM leukemia, 22.9%; in the test on MOLT-4 leukemia, 51.5%; with SR leukemia, 31.8%; in the test on RPMI-8226 leukemia, 41.9%. In addition, the growth in the test on OVCAR-8 ovarian is 51.5%; with OVCAR-5 ovarian, 83.4%; in the test with OVCAR-4 ovarian, 67.8%; in the test with SK-OV-3 ovarian, 46.9%; in the test with IGROV1 ovarian, 50.3%; in the test with OVCAR-3 ovarian, 8.43% (active). In addition, the growth with HS 578T breast is 24.4%; in the test with NCI/ADR-RES ovarian, 25.6%.
Turning to `COc1ccc2nc(Cl)c(/C=C3\CC(c4ccccc4)=NN(c4ccccc4)C3=O)cc2c1`, the growth was 63.4% in the test on SK-MEL-2 melanoma; 67.7% with EKVX NSCLC; 72.3% in the test with SN12C renal; 61.7% in the test on UO-31 renal; 78.6% in the test on TK-10 renal; 18.4% with ACHN renal. In addition, the growth in the test on CAKI-1 renal was 14.5%; in the test on A498 renal it was 46.9%; with CCRF-CEM leukemia, 96.9%; in the test with MOLT-4 leukemia, 79.8%; in the test with SR leukemia, 76.6%; in the test on RPMI-8226 leukemia, 97.3%. The growth in the test with OVCAR-8 ovarian was 41.8%; in the test on OVCAR-5 ovarian it was 93.5%; in the test on OVCAR-4 ovarian, 37.4%; with SK-OV-3 ovarian, 46.5%; in the test with IGROV1 ovarian, 50.7%; in the test on OVCAR-3 ovarian, 74.4%. Besides, the results for the growth in the test on HS 578T breast and with NCI/ADR-RES ovarian were 32.9% and 60.2%, respectively.

For the origin of these results see PubChem BioAssay (NCI).
